Screening results: PubChem, National Center for Advancing Translational Sciences (NCATS)
Only some compounds are listed: those with a hit (about 9.4% of all), similar ones and a draw of the others.
Rab9 promoter act – activators of Rab9 promoter | Huh7 Rab9 promoter-luciferase reporter, luminescence, 24 h | Potency, µM (top dose mostly 9.22 µM), inactives show at the top dose activation, negative = inhibition, usual class: activators | 320,000 tested, 2.8% active; also: % of control where 0% means no effect; nearly all actives have a fitted effect of over 60% in size
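Luminescence from Amplite-detected luciferase (10 minutes, ambient) reports Rab9 promoter activation. Before that, stable Rab9-luciferase Huh7 cells (1500/well, reduced-serum OP-MEM I plus 10% FBS) were exposed to compound for 24 hours at 37C.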
ELG1 genotox – inducers of genotoxicity in HEK293T ELG1-luciferase cells | Potency, µM (top dose mostly 46 µM), without a hit: top-dose activity change, positive = activation, most hits filed as activators | 330,000 tested, 1.3% active | AID 504466 | HEK293T ELG1-luciferase reporter, luminescence, 16 h; also: % of control where 0% means no effect; nearly all actives have a fitted effect of over 60% in size
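HEK293T cells expressing luciferase-tagged ELG1 were exposed to compound or DMSO vehicle for 16 hr at 37 °C and 5% CO2. Luciferase activity was then measured with ONE-Glo after 30 min at room temperature.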
ELG1 DNA repair – inhibitors of ELG1-dependent DNA repair in HEK293T cells; Potency, µM (titrated, usually from 46.1 µM), for inactives: top-dose activity change, negative = inhibition, actives largely listed as inhibitors; HEK293T ELG1-luciferase reporter, luminescence, 16 h; DNA damage induced by 5-fluorouridine; AID 504467; 330,000 tested, 2.3% active; also: % is scaled to controls: 0 for no effect and ±100 for the full control effect; nearly all actives have a fitted effect of over 55% in size
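HEK293T cells expressing luciferase-tagged ELG1 (2,000/well) received 5-Fluorouridine plus compound or DMSO for 16 hr at 37 °C. Luciferase was read by ONE-Glo luminescence after 30 min at room temperature.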
NPC1 prom act – NPC1 promoter activation | Huh7 NPC1 promoter luciferase reporter, 24 h | Potency, µM (doses to about 9.22 µM), without a hit: at the top dose activation, usual class: activators | AID 485313 | 320,000 tested, 2.4% active; also: % of control where 0% means no effect; nearly all actives have a fitted effect of over 60% in size
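Stably transfected Huh7 (NPC1 promoter→luciferase), 1500 cells/well in Opti-MEM + 10% FBS, 2 h settle, then compound 24 h at 37 °C. Luminescence after 10 min with Amplite reagent.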
FLuc counter – firefly luciferase modulation, counter-screen for miR-21 project; Potency, µM (top dose mostly 57.5 µM), inactives show at the top dose activity change, negative = inhibition, most hits filed as inhibitors; 360,000 tested, 6.9% active; purified FLuc, Km substrates, luminescence inhibition; AID 588342; P08659;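 also: plate controls were vehicle for no effect and reference inhibitor for full effect; nearly all actives have a fitted effect of over 55% in size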
Target sequence (P08659 whole entry, looked up): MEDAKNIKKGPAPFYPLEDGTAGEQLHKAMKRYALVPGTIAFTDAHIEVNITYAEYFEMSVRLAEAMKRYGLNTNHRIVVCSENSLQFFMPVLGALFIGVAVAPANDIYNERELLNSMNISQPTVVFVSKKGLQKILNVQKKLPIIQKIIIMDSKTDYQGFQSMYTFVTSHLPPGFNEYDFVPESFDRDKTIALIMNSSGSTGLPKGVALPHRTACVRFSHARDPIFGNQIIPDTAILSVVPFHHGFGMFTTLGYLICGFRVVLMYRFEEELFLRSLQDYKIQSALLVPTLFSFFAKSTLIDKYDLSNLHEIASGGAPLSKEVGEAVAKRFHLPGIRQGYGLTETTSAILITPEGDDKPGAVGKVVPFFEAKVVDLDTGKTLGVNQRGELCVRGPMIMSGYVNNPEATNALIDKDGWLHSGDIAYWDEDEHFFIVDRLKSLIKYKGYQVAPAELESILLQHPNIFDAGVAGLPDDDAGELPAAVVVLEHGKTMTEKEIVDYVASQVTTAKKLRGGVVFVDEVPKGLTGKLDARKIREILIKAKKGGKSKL
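Purified P. pyralis luciferase, 10 nM final, with Km-level 10 uM D-luciferin and 10 uM ATP in 50 mM Tris acetate pH 7.5, 10 mM Mg acetate, 0.01% Tween-20, 0.05% BSA; 6-point qHTS titration about 60 µM downward; luminescence read.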
SMN2 splice enh – increases expression of the SMN2 splice variant. HEK293 SMN2-luciferase splicing reporter, luminescence, 30-36 h. Potency, µM (top dose mostly 46.1 µM), without a hit: at the top dose activity change, positive = activation, actives largely listed as activators. 210,000 tested, 2.8% active. AID 1458; also: % of control where 0% means no effect; nearly all actives have a fitted effect of over 55% in size
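HEK293 cells carry an SMN2 minigene-luciferase reporter in which exon 7 inclusion puts luciferase in frame. Cells were seeded at 2000 cells/well, attached for 10-12 hours, then exposed to compounds for 30-36 hours at 37C before ONE-Glo luminescence.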
* = called active by the depositor; ? = inconclusive; . = not tested or not shown; [ ] = remark or other dose. Calls follow the shape of the dose curve; as a rule, active = well fitted curve in the direction sought with a large enough effect; inconclusive = small, poorly fitted or top-dose-only effect, or another doubt; inactive = no such curve, though single readings can be large; an effect the other way counts as inactive or inconclusive. Potency is read from the fitted curve at half-maximal effect.

SMILES	Rab9 promoter act	ELG1 genotox	ELG1 DNA repair	NPC1 prom act	FLuc counter	SMN2 splice enh
COc1ccc(/C=N\NC(=O)O)cc1	.	.	.	.	.	-7.1%[9.22 µM]
CCN(CC)S(=O)(=O)c1cccc(NC(=O)c2ccc(-n3nc(C)cc3C)cc2)c1	-13.6%	-7.7%	14.6µM*	-3.9%	-2.1%	-86.1%
Cc1cccc(NC(=O)c2c(C)cc(C)nc2SCC(=O)Nc2c(C)cc(C)cc2C)c1	.	.	.	.	-4.7%	.
Cc1cccc(C(=O)OCC(=O)NC23CC4CC(CC(C4)C2)C3)c1O	.	14.7%	?	.	.	.
CCc1ccc(C2=NN(C(C)=O)C(c3ccco3)C2)cc1 (stereo not given)	1.78µM*	16.4µM*	?	3.55µM*	8.49µM*	12.6µM*
O=C(O)c1ccc(/C=N/Nc2nc3ccccc3[nH]2)cc1	9.1%	-0.7%	16.3%	12.9%	?	.
Cc1ccc(NC(=O)c2cccc(S(=O)(=O)N3CCN(c4ccccc4)CC3)c2)nc1	-15.5%	14.6µM*	?	-5.9%	2.4%	.
COc1ccc(C2CC(=O)C3=C(C2)NC(C)=C(C(=O)Nc2ccccc2C)C3c2coc3ccc(C)cc3c2=O)cc1OC (stereo not given)	2.5%	-6.7%	5.8µM*	-0.1%	?	17.5%
Cc1cc(C)c2c(N)c(C(=O)Nc3ccc(F)cc3)sc2n1	0.501µM*	?	?	0.708µM*	1.51µM*	.
CCc1ccc(CN(C)C(=O)c2cc(COc3ccc(OC)cc3Cl)on2)nc1	?	?	?	3.16µM*	15.1µM*	.
CN1CCN(C(=O)Cn2c(-c3cccs3)cc3cc(Cl)ccc32)CC1	.	.	.	.	-6.4%	.
CCOC(=O)c1ccc(NC(=O)c2oc3c(c2C)-c2nn(Cc4ccccc4Cl)cc2CC3)cc1	.	.	.	.	-4.1%	.
O=C(O)c1ccc(N=NN2CCCC2)cc1	1.7%	1.2%	?	5.2%	-13.5%	9.1%
N/C(=N\C(=S)Nc1ccccc1)c1ccccc1	0.708µM*	?	?	0.501µM*	10.7µM*	.
COc1ccc2c(c1)C(=NNc1ccc(C(=O)O)cc1)c1cc(OC)ccc1-2	7.1%	2.0%	?	2.3%	6.01µM*	.
CC(C)(C)c1ccc(C(=O)NCCc2csc3nc(-c4ccccc4F)nn23)cc1	.	.	.	.	12µM*	.
O=C(CCCOc1ccccc1)Nc1nc2ccccc2[nH]1	?	?	?	?	10.7µM*	.
CCC(C)NC(=O)CSc1c2c(nc3cc(Cl)ccc13)CCCC2 (stereo not given)	.	.	.	.	-0.2%	0.1%
O=c1oc(CCO)cc2ccc(C#Cc3ccsc3)cc12	3.98µM*	?	?	?	?	.
Cc1ccnc(NC(=O)c2cccc(S(=O)(=O)N3CCN(c4ccccc4)CC3)c2)c1	?	?	?	20.3%	1.9µM*	.
Cc1cc(NC(=O)c2cccc(COc3ccc(Br)cc3)c2)no1	0.447µM*	0.651µM*	?	0.355µM*	9.53µM*	0.355µM*
CCN1CCc2c(C#N)c(NCc3ccccc3)nc(N(CC)CC)c2C1	0.1%	-6.7%	9.3%	-4.5%	6.3%	.
CC(=O)N/C(=C\c1ccccc1)C(=O)OCc1cccc(S(=O)(=O)N(C)C)c1	-0.4%	1.7%	7.3µM*	-9.8%	-2.0%	.
O=S(=O)(Nc1ccc(F)c(C(F)(F)F)c1)c1ccc(N2CCCCS2(=O)=O)cc1	.	.	.	.	-5.7%	.
Cc1cc2c(=O)[nH]c(N)nc2nc1C	.	.	.	.	.	-2.1%[9.22 µM]
SMILES	Rab9 promoter act	ELG1 genotox	ELG1 DNA repair	NPC1 prom act	FLuc counter	SMN2 splice enh
COc1ccc(-c2nsc(SCC(=O)Nc3cc(C)on3)n2)cc1	12.4%	?	?	1.4%	2.3%	-3.9%
COc1ccc(CNC(=O)CCC2N=C3c4ccccc4N=C(SCC(=O)NCCc4ccc(OC)c(OC)c4)N3C2=O)cc1 (stereo not given)	.	.	.	.	-1.4%	.
O=C(OCc1c(Cl)cccc1Cl)c1ccccn1	8.2%	1.2%	11.2%	-2.1%	0.5%	3.1%
Nc1c(C(=O)Nc2ccccc2Br)sc2nc(-c3cccs3)ccc12	.	.	.	.	.	-5.7%
CNc1ccccc1C(C)(C)c1cc(-c2cccc(Br)c2)no1	-18.4%	-6.2%	9.2µM*	-14.7%	-8.8%	.
O=C(O)c1cccc(N/N=C/C2=C(Cl)c3cc(Cl)ccc3SC2)c1	0.794µM*	0.58µM*	?	0.316µM*	1.35µM*	0.501µM*
O=C(CCCn1c(=O)c2ccccc2n(Cc2cccc(F)c2)c1=O)NCc1ccccc1Cl	.	.	.	.	0.1%	-6.7%
CCOC(=O)c1cccc(NC(=O)c2cc(-c3ccc(Cl)s3)nc3ccccc23)c1	.	.	.	.	-12.5%	2.8%
O=c1[nH]c2ccccc2cc1-c1noc(-c2cccnc2)n1	24.0%	-2.0%	14.4%	23.0%	?	-5.2%
CCCn1nc([N+](=O)[O-])c(C(C#N)c2nc3ccccc3s2)c(Cl)c1=O (stereo not given)	0.8%	-19.4%	18.4µM*	-4.6%	?	-15.1%
COc1ccc(NCc2nc3ccccc3n2CCOc2ccccc2)cc1	?	20.6µM*	?	?	13.5µM*	?
CC1(C)CC(N2CCCC2)=CC(=[N+]2CCCC2)C1	-38.0%	-7.2%	-8.3%	-31.0%	2.0%	-67.8%
C[C@H](CC(=O)O)C(C(=O)O)C(=O)O	.	.	.	.	.	-22.4%[9.22 µM]
Cc1ccc(NC(=O)Cc2ccc(Cl)c(Cl)c2)cc1S(=O)(=O)N(C)C	-3.4%	-0.9%	14.6µM*	-1.0%	-9.4%	-53.2%
Cc1ccc(Nc2c([N+](=O)[O-])c(=O)oc3ccccc23)cc1	-12.4%	-11.3%	?	-2.3%	-2.2%	.
O=C(Nc1cc(Br)c(O)c(Br)c1)c1cccc(NC(=O)c2ccco2)c1	1.1%	-8.7%	-18.9%	-2.3%	10.7µM*	.
Nc1c(C(=O)NCc2ccc3c(c2)OCO3)nnn1-c1ccc(OC(F)(F)F)cc1	10.9%	0.8%	-5.2%	6.6%	-3.0%	-43.6%
Cc1ccc(C(C)C)c(OCC(=O)OCC(=O)c2c(N)n(C)c(=O)n(C)c2=O)c1	0.5%	-2.3%	12.2%	1.4%	?	.
Cc1ccc(CN2C(=O)c3ccccc3S(=O)(=O)c3ccc(C(=O)OCC4CCCO4)cc32)cc1 (stereo not given)	.	.	.	.	-1.1%	.
Cc1cc2nc(-c3ccc(=O)[nH]c3)n(C)c2cc1C	11.7%	10.0%	25.6%	5.4%	16.9µM*	.
Cc1ccc(-c2nc(Nc3ccc(O)cc3)c3ccccc3n2)cc1	16.0%	9.1%	?	14.9%	23.9µM*	.
CC(Nc1ccc(-c2nc(-c3cccnc3)no2)cc1[N+](=O)[O-])c1ccccc1 (stereo not given)	.	.	.	.	-1.3%	.
